# Measurements published in PubChem BioAssay (Tox21).
# Records with an inconclusive call do not appear. A number with no mark means an inactive call. Calls of active or inactive are those of the source. The call rests on the fitted dose curve; in most records, active means well fitted activation curve with a large enough effect in the repeat runs; inconclusive means weak or mixed curves; inactive means flat fitted curve, though single readings scatter.
# Test: A CellTox Green Cytotoxicity Assay to monitor cytotoxicity in HepG2 cells - 24 hour (AID 1224878); further: nearly all actives have a fitted effect of over 45% in size
# Details: CellTox Green fluorescence; series mostly up to 76.8 µM; cytotoxicity: at the top concentration
# Method in brief: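 Fluorescent DNA-binding dye, 600 HepG2 cells/well, 5 h preincubation then compound in DMSO; same plates read at 0–40 h, 37 C.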
# On the % scale 0 is the no-effect control and ±100 the full control effect; potency means the concentration at half of the fitted maximal effect.
SMILES,cytotoxicity,Potency
CC(C)Cc1ccc(C(C)C(=O)OCc2ccccn2)cc1 (stereo not given),9.29% [at 35.3 µM],
CC1=CC=C(C(C)C)CC1,4.9%,
CN1CCN(C(c2ccccc2)c2ccccc2)CC1,16% [at 35.3 µM],
C/C(=C(\CCOP(=O)(O)O)SC(=O)c1ccccc1)N(C=O)Cc1cnc(C)nc1N,-0.377% [at 6.97 µM],
C=C(C)C(=O)OCCOCC,14.1%,
CCOC(=O)COC(=O)c1cc(Oc2ccc(C(F)(F)F)cc2Cl)ccc1[N+](=O)[O-],-12%,
COc1ccc(C(=O)c2ccc(OC)cc2O)c(O)c1,12.1%,
C[N+]1(C)CCC(OC(=O)C(O)(c2ccccc2)C2CCCC2)C1 (stereo not given),17.7% [at 35.3 µM],
NS(=O)(=O)c1ccc(N2CCCCS2(=O)=O)cc1,0.0067% [at 35.3 µM],
O=C(O)c1ccc(-n2nc(-c3ccccc3O)nc2-c2ccccc2O)cc1,0.303% [at 35.3 µM],
CCOc1ccc(O)cc1,-17.5%,
CN(Cc1ccc(C(C)(C)C)cc1)Cc1cccc2ccccc12,17.8% [at 35.3 µM],
CC(=O)c1ccc2c(c1)N(CCCN(C)C)c1ccccc1S2,18.8% [at 35.3 µM],
CCCn1cnc2c1c(=O)n(CCCCC(C)=O)c(=O)n2C,11% [at 35.3 µM],
CCCC(=O)Nc1ccc(O)c(C(C)=O)c1,-13.5% [at 35.3 µM],
CC(C)CC(=O)C1C(=O)c2ccccc2C1=O,10.8%,
CN(C)c1ccc(CCO)cc1,1.2%,
CCN(CC)CCOC(=O)C(c1ccccc1)C1CCCCC1 (stereo not given),,23.9 µM (active)
Cc1ccc(C(=O)Oc2ccc(C(O)CNC(C)(C)C)cc2OC(=O)c2ccc(C)cc2)cc1 (stereo not given),,21.3 µM (active)
Cc1[nH]c(C)c(Cl)c(=O)c1Cl,-5.69% [at 15.8 µM],
